Targets with a hit are over-represented here; the source holds about 7,900 in all. About 0.6% of all pairs of compound and target were hits.
Legend:
Experiment in all cases: log2 fold change, soluble protein after heating vs DMSO (PISA); higher = thermal stabilisation; K562 cells, 10 uM, 30 min; active = over 0.2 and 3.5 SD of the protein, either way, in both replicates (recomputed)
ZW10 = ZW10 (UniProt O43264)
Summary of the method: (§1)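 K562 cells (2×10^6 cells/mL) were treated with 10 μM compound for 30 min, and aliquots were heated for 3 min over 48°C-58°C. Pooled aliquots were extracted in PBS with 0.5% NP-40 at 4°C, and the supernatant after 21,000xg for 90 min was measured by TMTpro 16plex LC-MS/MS with channel sums equalised. Reported thermal stability, relative to control samples and from duplicates, is a log2 fold change.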

ZWILCH = ZWILCH (UniProt Q9H900)
Summary of the method: as §1

ZYG11B = ZYG11B (UniProt Q9C0D3)
Summary of the method: as §1

Measured: log2 fold change

ZYG11B, sequence (Q9C0D3 whole entry, looked up): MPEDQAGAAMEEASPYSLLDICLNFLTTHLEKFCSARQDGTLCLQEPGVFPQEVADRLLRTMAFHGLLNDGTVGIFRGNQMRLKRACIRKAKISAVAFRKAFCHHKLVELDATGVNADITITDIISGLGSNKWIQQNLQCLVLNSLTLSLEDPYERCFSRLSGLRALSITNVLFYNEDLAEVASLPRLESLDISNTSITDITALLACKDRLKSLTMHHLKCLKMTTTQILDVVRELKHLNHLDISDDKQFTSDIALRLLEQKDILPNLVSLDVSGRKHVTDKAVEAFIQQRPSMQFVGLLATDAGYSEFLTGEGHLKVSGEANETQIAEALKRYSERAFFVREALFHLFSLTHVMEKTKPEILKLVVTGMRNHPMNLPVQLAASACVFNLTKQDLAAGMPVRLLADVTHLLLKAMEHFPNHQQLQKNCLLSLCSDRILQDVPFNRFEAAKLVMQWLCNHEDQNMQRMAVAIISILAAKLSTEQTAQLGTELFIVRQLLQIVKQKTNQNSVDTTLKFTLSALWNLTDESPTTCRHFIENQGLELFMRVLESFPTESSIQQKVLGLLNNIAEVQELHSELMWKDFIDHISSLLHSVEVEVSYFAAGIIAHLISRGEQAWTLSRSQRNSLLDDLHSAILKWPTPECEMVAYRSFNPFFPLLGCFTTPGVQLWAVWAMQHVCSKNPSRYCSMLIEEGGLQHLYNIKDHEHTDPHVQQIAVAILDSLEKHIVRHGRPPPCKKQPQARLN
ZWILCH, sequence (Q9H900 whole entry, looked up): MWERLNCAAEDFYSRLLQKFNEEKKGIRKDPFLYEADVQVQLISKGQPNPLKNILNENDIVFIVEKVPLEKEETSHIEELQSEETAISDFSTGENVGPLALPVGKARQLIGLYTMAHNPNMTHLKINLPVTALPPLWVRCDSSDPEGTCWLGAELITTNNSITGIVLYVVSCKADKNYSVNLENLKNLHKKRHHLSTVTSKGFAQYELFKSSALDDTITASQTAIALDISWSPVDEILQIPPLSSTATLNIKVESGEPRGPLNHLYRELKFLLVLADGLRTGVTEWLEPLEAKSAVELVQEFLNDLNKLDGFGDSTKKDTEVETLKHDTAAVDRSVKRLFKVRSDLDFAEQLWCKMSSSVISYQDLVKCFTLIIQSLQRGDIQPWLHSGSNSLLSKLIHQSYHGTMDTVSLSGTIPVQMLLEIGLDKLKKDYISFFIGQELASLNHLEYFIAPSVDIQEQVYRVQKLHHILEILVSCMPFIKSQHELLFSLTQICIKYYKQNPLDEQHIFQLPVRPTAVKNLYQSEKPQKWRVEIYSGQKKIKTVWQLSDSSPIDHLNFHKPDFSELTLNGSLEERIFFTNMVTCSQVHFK
ZW10, sequence (O43264 whole entry, looked up): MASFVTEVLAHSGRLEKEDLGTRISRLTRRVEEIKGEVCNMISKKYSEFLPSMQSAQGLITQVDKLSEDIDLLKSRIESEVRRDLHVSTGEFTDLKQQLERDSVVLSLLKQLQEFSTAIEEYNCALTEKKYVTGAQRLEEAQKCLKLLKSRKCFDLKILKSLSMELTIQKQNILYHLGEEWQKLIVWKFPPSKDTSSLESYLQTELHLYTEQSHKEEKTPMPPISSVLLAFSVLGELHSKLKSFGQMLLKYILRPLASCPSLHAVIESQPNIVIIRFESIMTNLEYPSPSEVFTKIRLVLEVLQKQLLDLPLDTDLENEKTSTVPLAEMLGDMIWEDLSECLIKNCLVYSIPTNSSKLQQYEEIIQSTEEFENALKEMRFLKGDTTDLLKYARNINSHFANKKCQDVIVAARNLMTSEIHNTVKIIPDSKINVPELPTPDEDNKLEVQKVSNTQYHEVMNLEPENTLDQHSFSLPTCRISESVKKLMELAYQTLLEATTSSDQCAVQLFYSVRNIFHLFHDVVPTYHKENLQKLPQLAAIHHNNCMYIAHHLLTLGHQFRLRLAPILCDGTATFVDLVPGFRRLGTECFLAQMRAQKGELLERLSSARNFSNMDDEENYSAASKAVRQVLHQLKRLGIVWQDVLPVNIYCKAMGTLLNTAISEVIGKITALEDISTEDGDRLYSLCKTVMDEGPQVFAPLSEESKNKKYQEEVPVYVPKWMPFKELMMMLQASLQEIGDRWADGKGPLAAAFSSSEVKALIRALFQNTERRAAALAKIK

CNC(=O)c1ccccc1Nc1nc(Nc2ccc(N3CCOCC3)cc2OC)ncc1Cl
inactive: ZW10 0.035 | ZWILCH 0.027 | ZYG11B -0.016

CCn1cc(-c2ccnc3[nH]c(-c4cccc(CN(C)C)c4)cc23)c(-c2ccc(NC(=O)N(C)C)cc2)n1
inactive: ZW10 0.022 | ZWILCH 0.01 | ZYG11B -0.085

CNC(=O)c1ccc(Nc2ncc(C(F)(F)F)c(NCc3nccnc3N(C)S(C)(=O)=O)n2)cc1 [defactinib]
inactive: ZW10 -0.083 | ZWILCH -0.007 | ZYG11B -0.058

CNCc1ccc(-c2[nH]c3cc(F)cc4c3c2CCNC4=O)cc1 [rucaparib]
inactive: ZW10 0.128 | ZWILCH -0.051 | ZYG11B 0.061

CCCS(=O)(=O)Nc1ccc(F)c(C(=O)c2c[nH]c3ncc(Cl)cc23)c1F
inactive: ZW10 0.053 | ZWILCH 0.016 | ZYG11B -0.043

CN(C)CC(=O)Nc1ccc2[nH]c(=O)c3ccccc3c2c1
inactive: ZW10 0.013 | ZWILCH 0.051 | ZYG11B -0.003

CCN(CC)Cc1ccc2cc(COC(=O)Nc3ccc(C(=O)NO)cc3)ccc2c1 [givinostat]
inactive: ZW10 0.096 | ZWILCH 0.046 | ZYG11B -0.009

Oc1cc(-c2nc(-c3ccccc3)[nH]c2-c2ccncc2)ccc1Cl
inactive: ZW10 -0.034 | ZWILCH -0.002 | ZYG11B 0.015

O=C1NC(=NCc2cccs2)S/C1=C\c1ccc2ncccc2c1
inactive: ZW10 -0.021 | ZWILCH 0.023 | ZYG11B -0.007

COc1ccc(Cn2ccc3ccc(C(=O)NO)cc32)cc1
inactive: ZW10 -0.004 | ZWILCH 0.019 | ZYG11B 0.052

NC(=O)c1cnc(N[C@@H]2CCCC[C@@H]2N)nc1Nc1cccc(-n2nccn2)c1
inactive: ZW10 -0.027 | ZWILCH -0.085 | ZYG11B 0.022

c1cc(OCCN2CCCCC2)cc(-c2n[nH]c3ccc(-c4nnc[nH]4)cc23)c1
inactive: ZW10 -0.016 | ZWILCH -0.048 | ZYG11B 0.002

Cc1ccc(-n2nc(C(C)(C)C)cc2NC(=O)Nc2ccc(OCCN3CCOCC3)c3ccccc23)cc1 [doramapimod]
inactive: ZW10 0.048 | ZWILCH -0.002 | ZYG11B 0.036

CN1CCC(CNc2ccc3ncc(-c4cccc(OC(F)(F)F)c4)n3n2)CC1
inactive: ZW10 -0.108 | ZWILCH -0.085 | ZYG11B -0.113

O=C1c2ccccc2-c2n[nH]c3cccc1c23
inactive: ZW10 -0.031 | ZWILCH -0.007 | ZYG11B -0.033

Fc1ccc(Cl)cc1-c1nc(Nc2ccncc2)c2nccnc2n1
inactive: ZW10 -0.04 | ZWILCH -0.013 | ZYG11B 0.013

Cn1cc(-c2ccc3nnc(C(F)(F)c4ccc5ncccc5c4)n3n2)cn1
inactive: ZW10 -0.069 | ZWILCH -0.069 | ZYG11B 0

COC(=O)[C@H](CCSC)NC(=O)c1ccc(NC[C@@H](N)CS)cc1-c1ccccc1
inactive: ZW10 -0.079 | ZWILCH -0.077 | ZYG11B 0.013

CO[C@H]1C[C@@H]2CC[C@@H](C)[C@@](O)(O2)C(=O)C(=O)N2CCCC[C@H]2C(=O)O[C@H]([C@H](C)C[C@@H]2CC[C@H](n3cnnn3)[C@H](OC)C2)CC(=O)[C@H](C)/C=C(\C)[C@@H](O)[C@@H](OC)C(=O)[C@H](C)C[C@H](C)/C=C/C=C/C=C/1C [zotarolimus]
inactive: ZW10 0.023 | ZWILCH 0.046 | ZYG11B 0.024

O=C1NC(=O)/C(=C\c2ccc3nccnc3c2)S1
inactive: ZW10 -0.009 | ZWILCH 0.056 | ZYG11B -0.084

COc1cc2nc(-c3cc(F)ccc3O)nc(N[C@@H]3CNC[C@H]3C(C)(C)O)c2cc1OC
inactive: ZW10 0.041 | ZWILCH 0.03 | ZYG11B 0.034

Cc1nc(Nc2n[nH]c3c2CN(C(=O)N[C@H](CN(C)C)c2ccccc2)C3(C)C)c2sccc2n1
inactive: ZW10 -0.11 | ZWILCH -0.042 | ZYG11B 0.026

CCN(CCCOc1ccc2c(Nc3cc(CC(=O)Nc4cccc(F)c4)[nH]n3)ncnc2c1)CCOP(=O)(O)O [barasertib]
inactive: ZW10 0.055 | ZWILCH 0.064 | ZYG11B 0.044
